Data reported in the supplement of paper PMC9262897, “Low-cost anti-mycobacterial drug discovery using engineered E. coli” (Nature Communications, 2022).
Where a name gives a salt, the structure may show the parent alone. ± gives the standard deviation of the averaged measurements.

Test system: E. coli TESEC Mtb Alr
Test: growth (OD600 after 10 h); higher = more growth (less inhibition)
Details: compound 0.1 mM
Protocol: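 TESEC Mtb Alr E. coli, or the Alr+ wild-type control, in 384-well plates with Prestwick library compounds at 0.1 mM and 1% DMSO, across arabinose induction levels of 1E3 to 1E7 nM. Growth is read as OD600 after 10 h at 37 °C in triplicate biological replicates.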

[1] = arabinose 1000 nM, raw OD600 reference: median of DMSO wells 0.294, cell-free background 0.041
[2] = arabinose 10000 nM, raw OD600 reference: median of DMSO wells 0.264, cell-free background 0.041
[3] = arabinose 100000 nM, raw OD600 reference: median of DMSO wells 0.201, cell-free background 0.041
[4] = arabinose 1000000 nM, raw OD600 reference: median of DMSO wells 0.193, cell-free background 0.041
[5] = arabinose 10000000 nM, raw OD600 reference: median of DMSO wells 0.146, cell-free background 0.041

SMILES	growth [1]	growth [2]	growth [3]	growth [4]	growth [5]
COP(=O)(OC)C(O)C(Cl)(Cl)Cl (stereo not given) [Trichlorfon]	0.293 ± 0.0065	0.248 ± 0.0076	0.199 ± 0.015	0.181 ± 0.0066	0.146 ± 0.0059
CNCC(O)c1ccc(O)cc1 (racemic) [(+,-)-Synephrine]	0.2963 ± 0.00035	0.267 ± 0.01	0.175 ± 0.012	0.198 ± 0.012	0.141 ± 0.0004
C[C@]12C[C@H]3S[C@H]3C[C@@H]1CC[C@@H]1[C@@H]2CC[C@]2(C)[C@@H](O)CC[C@@H]12 [Epitiostanol]	0.291 ± 0.012	0.281 ± 0.0097	0.144 ± 0.011	0.15 ± 0.013	0.136 ± 0.0072
C[C@@H]1O[C@@H](O[C@@H]2C=C3CC[C@@H]4[C@H](CC[C@]5(C)[C@@H](c6ccc(=O)oc6)CC[C@]45O)[C@@]3(C)CC2)[C@H](O)[C@H](O)[C@H]1O [Proscillaridin A]	0.247 ± 0.0077	0.256 ± 0.016	0.13 ± 0.0072	0.108 ± 0.0053	0.134 ± 0.0043
CC[C@@H](CO)NC(=O)[C@@H]1C=C2c3cccc4[nH]cc(c34)C[C@H]2N(C)C1 [Methylergometrine maleate]	0.262 ± 0.0081	0.207 ± 0.0073	0.279 ± 0.0098	0.119 ± 0.0017	0.178 ± 0.0023
CC(C)c1c(CN(C)C(C)Cc2ccccc2)n(C)n(-c2ccccc2)c1=O (stereo not given) [Famprofazone]	0.279 ± 0.013	0.27 ± 0.014	0.154 ± 0.0078	0.131 ± 0.0042	0.154 ± 0.0085
OC(c1ccccc1)(c1ccccc1)C1CCNCC1 [Azacyclonol]	0.294 ± 0.011	0.269 ± 0.0093	0.2264 ± 0.00067	0.166 ± 0.0076	0.136 ± 0.0054
C=CCC1(CC(C)C)C(=O)NC(=O)NC1=O [Butalbital]	0.282 ± 0.011	0.276 ± 0.0052	0.198 ± 0.012	0.211 ± 0.0091	0.149 ± 0.0019
